Data: PubChem BioAssay (EPA / NIEHS)
Calls of active or inactive are those of the source. The calls were made as follows: active = hit-call score of the fitted dose curve at least 0.9, where 1 is the maximum; inactive = score below 0.9.

How the values were obtained:
Details in all cases: mRNA level, 48 h; actives raise or lower the signal
CYP2C8 (gene 1558) = experiment: LTEA_HepaRG_CYP2C8: Life Technologies and Expression Analysis (LTEA) Assay for CYP2C8 using HepaRG (AID 2283483)
In short: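 Differentiated HepaRG cells in serum-free induction medium exposed 48 h in duplicate to 8 half-log concentrations from 100 uM in 0.5% DMSO. CYP2C8 mRNA by qRT-PCR normalized to ACTB, GAPDH, POLR2A; bidirectional fit versus DMSO.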

CYP2C9 (gene 1559) = experiment: LTEA_HepaRG_CYP2C9: Life Technologies and Expression Analysis (LTEA) Assay for CYP2C9 using HepaRG (AID 2283484)
In short: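 Differentiated human HepaRG cells in serum-free induction medium were exposed 48 h to chemicals in 8-point half-log series from 100 uM (0.5% DMSO), in duplicate. CYP2C9 mRNA was measured by qRT-PCR, normalized to ACTB/GAPDH/POLR2A, with bidirectional fitting versus DMSO.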

CYP2E1 (gene 1571) = experiment: LTEA_HepaRG_CYP2E1: Life Technologies and Expression Analysis (LTEA) Assay for CYP2E1 using HepaRG (AID 2283485)
In short: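 HepaRG cells in serum-free induction medium exposed 48 h to test chemicals, 8 half-log concentrations up to 100 uM in 0.5% DMSO, duplicate. CYP2E1 mRNA by qRT-PCR, normalized to ACTB, GAPDH, POLR2A; bidirectional fit versus DMSO.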

CYP4A11 (gene 1579) = experiment: LTEA_HepaRG_CYP4A11: Life Technologies and Expression Analysis (LTEA) Assay for CYP4A11 using HepaRG (AID 2283486)
In short: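 HepaRG, 48 h chem exposure, 8 conc (100 uM top, half-log), 0.5% DMSO vehicle; qRT-PCR readout, housekeeping-gene normalized; bidirectional curve fit vs DMSO baseline.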

[1] = read-out: Cytochrome P450 3A4 (Homo sapiens) (UniProt P08684); experiment: LTEA_HepaRG_CYP3A4: Life Technologies and Expression Analysis (LTEA) Assay for CYP3A4 using HepaRG (AID 2283487)
In short: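 Differentiated HepaRG cells, plated 48 h, then dosed 48 h in serum-free induction medium with 0.5% DMSO, 8 half-log concentrations up to 100 uM, duplicate. CYP3A4 mRNA by qRT-PCR, normalized to ACTB/GAPDH/POLR2A; bidirectional fit versus DMSO.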

[2] = read-out: DNA damage-inducible transcript 3 (DDIT3), DDIT3 (gene 1649); experiment: LTEA_HepaRG_DDIT3: Life Technologies and Expression Analysis (LTEA) Assay for DNA damage-inducible transcript 3 (DDIT3) using HepaRG (AID 2283488)
In short: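 Differentiated human HepaRG cells in serum-free induction medium were exposed in duplicate for 48 h to 8 concentrations (top 100 uM, half-log steps, 0.5% DMSO). DDIT3 mRNA measured by TaqMan qRT-PCR, normalized to ACTB/GAPDH/POLR2A; bidirectional fit versus DMSO.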

[3] = read-out: Pro-epidermal growth factor (Homo sapiens) (UniProt P01133); experiment: LTEA_HepaRG_EGF: Life Technologies and Expression Analysis (LTEA) Assay for Epidermal growth factor (EGF) using HepaRG (AID 2283489)
In short: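 HepaRG, 48 h dosing, 100 uM top, half-log x8, 0.5% DMSO. Readout: TaqMan qRT-PCR (Fluidigm array), housekeeping-normalized. Gain or loss of signal fit vs DMSO.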

[4] = read-out: Early growth response protein 1 (EGR1) transcription factor, EGR1 (gene 1958); experiment: LTEA_HepaRG_EGR1: Life Technologies and Expression Analysis (LTEA) Assay for Early growth response protein 1 (EGR1) transcription factor using HepaRG (AID 2283490)
In short: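 Differentiated HepaRG cells in serum-free induction medium exposed 48 hours, duplicate, to 8 half-log concentrations up to 100 uM in 0.5% DMSO. EGR1 mRNA measured by TaqMan qRT-PCR, normalized to ACTB, GAPDH, POLR2A; bidirectional fit versus DMSO.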

[5] = read-out: Ezrin (EZR), EZR (gene 7430); experiment: LTEA_HepaRG_EZR: Life Technologies and Expression Analysis (LTEA) Assay for Ezrin (EZR) using HepaRG (AID 2283491)
In short: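 EZR transcript levels came from Fluidigm qRT-PCR and were normalized to three housekeeping genes after 48 h chemical exposure of HepaRG cells. Dosing used an 8-point half-log series with a 100 uM top concentration in 0.5% DMSO, tested in duplicate; both directions were fitted versus vehicle.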

[6] = read-out: Cytochrome P450 3A7 (Homo sapiens) (UniProt P24462); experiment: LTEA_HepaRG_CYP3A7: Life Technologies and Expression Analysis (LTEA) Assay for CYP3A7 using HepaRG (AID 2283492)
In short: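 Human HepaRG liver cells, 48 h post-plating, switched to serum-free induction medium and exposed in duplicate for 48 h. Dosing: 100 uM top, half-log dilutions, 8 points, 0.5% DMSO vehicle. Read-out: CYP3A7 mRNA, gain or loss fitted against DMSO baseline.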

CYP3A5 (gene 1577) = experiment: LTEA_HepaRG_CYP3A5: Life Technologies and Expression Analysis (LTEA) Assay for CYP3A5 using HepaRG (AID 2283493)
In short: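 Differentiated HepaRG cells in serum-free induction medium were dosed 48 h with test chemicals (8-point half-log series, top 100 uM, 0.5% DMSO, duplicate). CYP3A5 mRNA measured by qRT-PCR, normalized to ACTB, GAPDH, POLR2A; bidirectional fit versus DMSO.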

[7] = read-out: Fatty Acid-Binding Protein 1 (FABP1), FABP1 (gene 2168); experiment: LTEA_HepaRG_FABP1: Life Technologies and Expression Analysis (LTEA) Assay for Fatty Acid-Binding Protein 1 (FABP1) using HepaRG (AID 2283494)
In short: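 Differentiated human HepaRG cells exposed 48 h in serum-free induction medium to eight half-log concentrations up to 100 uM (0.5% DMSO), duplicate. FABP1 mRNA by qRT-PCR, normalised to ACTB, GAPDH, POLR2A; bidirectional fitting against DMSO.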

[8] = read-out: Cytochrome P450 4A22 (Homo sapiens) (UniProt Q5TCH4); experiment: LTEA_HepaRG_CYP4A22: Life Technologies and Expression Analysis (LTEA) Assay for Cytochrome P450 4A22 (CYP4A22) using HepaRG (AID 2283495)
In short: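 Readout is CYP4A22 transcript induction or loss, quantified by qRT-PCR and normalized to ACTB, GAPDH and POLR2A. Human HepaRG cells receive test chemicals for 48 h at eight half-log concentrations from 100 uM in 0.5% DMSO.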

[9] = read-out: Cytochrome P450 7A1 (Homo sapiens) (UniProt P22680); experiment: LTEA_HepaRG_CYP7A1: Life Technologies and Expression Analysis (LTEA) Assay for Cytochrome P450 7A1 (CYP7A1) using HepaRG (AID 2283496)
In short: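 Gene expression endpoint in human HepaRG liver cells treated for 48 h with test chemicals (up to 100 uM, 0.5% DMSO). Values come from bidirectional concentration-response fitting versus DMSO.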

[10] = read-out: Glutathione S-Transferase (GSTA2), GSTA2 (gene 2939); experiment: LTEA_HepaRG_GSTA2: Life Technologies and Expression Analysis (LTEA) Assay for Glutathione S-Transferase (GSTA2) using HepaRG (AID 2283497)
In short: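 Differentiated human HepaRG cells were exposed in duplicate for 48 h in serum-free induction medium, 8 points from 100 uM top in half-log steps, 0.5% DMSO. GSTA2 mRNA was measured by TaqMan qRT-PCR, normalized to ACTB, GAPDH and POLR2A; bidirectional fit versus DMSO.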

[11] = read-out: growth arrest and DNA damage 45 (GADD45G), GADD45G (gene 10912); experiment: LTEA_HepaRG_GADD45G: Life Technologies and Expression Analysis (LTEA) Assay for growth arrest and DNA damage 45 (GADD45G) using HepaRG (AID 2283499)
In short: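 Gain or loss of GADD45G mRNA, quantified by TaqMan qRT-PCR against three housekeeping genes, is fitted in both directions relative to 0.5% DMSO. Human HepaRG cultures receive test chemical for 48 h at up to 100 uM.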

[12] = read-out: Glutamate-cysteine ligase regulatory (GCLM), GCLM (gene 2730); experiment: LTEA_HepaRG_GCLM: Life Technologies and Expression Analysis (LTEA) Assay for Glutamate-cysteine ligase regulatory (GCLM) using HepaRG (AID 2283500)
In short: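 Differentiated human HepaRG cells exposed 48 h in serum-free induction medium to 8-point half-log concentrations (top 100 uM, 0.5% DMSO), in duplicate. GCLM mRNA quantified by qRT-PCR, normalized to ACTB, GAPDH, POLR2A; bidirectional fitting versus DMSO.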

[13] = read-out: Glutathione S-transferase M3 (GSTM3), GSTM3 (gene 2947); experiment: LTEA_HepaRG_GSTM3: Life Technologies and Expression Analysis (LTEA) Assay for Glutathione S-transferase M3 (GSTM3) using HepaRG (AID 2283501)
In short: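 HepaRG, plated 48 h, then serum-free induction medium; test chemical 48 h, duplicate; 100 uM top, half-log x8, 0.5% DMSO. Read-out: GSTM3 mRNA (TaqMan qRT-PCR, Fluidigm array). Bidirectional fit vs DMSO.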

[14] = read-out: Heat shock 70 kDa protein 1 (HSPA1A), gene 3303; experiment: LTEA_HepaRG_HSPA1A: Life Technologies and Expression Analysis (LTEA) Assay for Heat shock 70 kDa protein 1 (HSPA1A) using HepaRG (AID 2283502)
In short: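 Differentiated human HepaRG cells in serum-free induction medium were exposed in duplicate for 48 h to eight concentrations (top 100 uM, half-log steps, 0.5% DMSO). HSPA1A mRNA was quantified by qRT-PCR, normalized to ACTB, GAPDH and POLR2A, and fitted bidirectionally against DMSO.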

[15] = read-out: Glutamate-cysteine ligase catalytic (GCLC), GCLC (gene 2729); experiment: LTEA_HepaRG_GCLC: Life Technologies and Expression Analysis (LTEA) Assay for Glutamate-cysteine ligase catalytic (GCLC) using HepaRG (AID 2283498)
In short: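 Differentiated HepaRG cells exposed 48 h in serum-free induction medium, eight-point half-log series topping at 100 uM in 0.5% DMSO, duplicates. GCLC mRNA by qRT-PCR normalized to ACTB, GAPDH and POLR2A, fitted bidirectionally versus DMSO.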

Measured: AC50

Chain of Cytochrome P450 3A4 (Homo sapiens) (P08684 whole entry, looked up): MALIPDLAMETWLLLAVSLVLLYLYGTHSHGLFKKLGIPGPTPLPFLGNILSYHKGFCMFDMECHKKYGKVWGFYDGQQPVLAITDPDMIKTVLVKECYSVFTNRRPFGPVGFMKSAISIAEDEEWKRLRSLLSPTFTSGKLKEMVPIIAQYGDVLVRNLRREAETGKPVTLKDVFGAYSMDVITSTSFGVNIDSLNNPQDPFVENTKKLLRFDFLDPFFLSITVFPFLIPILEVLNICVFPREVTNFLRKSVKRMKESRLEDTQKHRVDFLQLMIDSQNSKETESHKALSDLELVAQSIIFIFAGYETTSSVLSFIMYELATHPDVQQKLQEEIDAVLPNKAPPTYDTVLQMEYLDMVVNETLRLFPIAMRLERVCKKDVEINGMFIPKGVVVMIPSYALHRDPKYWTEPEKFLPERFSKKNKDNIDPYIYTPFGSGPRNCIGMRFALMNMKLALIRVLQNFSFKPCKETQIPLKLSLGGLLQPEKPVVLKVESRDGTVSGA
Chain of Cytochrome P450 3A7 (Homo sapiens) (P24462 whole entry, looked up): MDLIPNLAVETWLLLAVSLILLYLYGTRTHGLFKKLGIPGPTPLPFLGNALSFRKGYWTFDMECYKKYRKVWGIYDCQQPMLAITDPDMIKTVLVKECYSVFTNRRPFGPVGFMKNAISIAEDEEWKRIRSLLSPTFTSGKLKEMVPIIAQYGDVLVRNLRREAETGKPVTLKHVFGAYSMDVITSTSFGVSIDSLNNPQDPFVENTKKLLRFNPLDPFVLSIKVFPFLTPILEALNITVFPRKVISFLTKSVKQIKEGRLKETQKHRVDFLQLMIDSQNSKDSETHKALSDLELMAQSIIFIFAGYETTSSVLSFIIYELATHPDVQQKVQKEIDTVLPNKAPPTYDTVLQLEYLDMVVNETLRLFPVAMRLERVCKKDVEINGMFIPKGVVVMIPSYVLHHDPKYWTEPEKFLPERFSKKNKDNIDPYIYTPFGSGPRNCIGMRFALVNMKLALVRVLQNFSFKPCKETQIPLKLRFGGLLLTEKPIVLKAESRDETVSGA

CSc1nnc(C(C)(C)C)c(=O)n1N
active: CYP2E1 (gene 1571) 23.2 µM
not listed: [15]
inactive: all other assays above

CC(Oc1cccc(Cl)c1)C(=O)O (stereo unspecified)
active: CYP2C8 (gene 1558) 14.4 µM | CYP2C9 (gene 1559) 2.04 µM | CYP2E1 (gene 1571) 4.01 µM | [1] 10 µM | [6] 14.2 µM
not listed: [8] | [13] | [14] | [15]
inactive: all other assays above

CCOC(=O)COc1cc(-c2nn(C)c(OC(F)F)c2Cl)c(F)cc1Cl
active: CYP2C8 (gene 1558) 50 µM | CYP2E1 (gene 1571) 16.3 µM | [1] 22.8 µM | [6] 30.1 µM
not listed: [15]
inactive: all other assays above

CCc1cnc(C2=NC(C)(C(C)C)C(=O)N2)c(C(=O)O)c1 (stereo unspecified)
not listed: [8] | [15]
inactive: all other assays above

Nc1c(Cl)cc([N+](=O)[O-])cc1Cl
active: CYP2C8 (gene 1558) 78.4 µM | CYP2C9 (gene 1559) 63.8 µM | CYP2E1 (gene 1571) 40.4 µM | CYP4A11 (gene 1579) 67.4 µM | [1] 11.5 µM | [2] 35.1 µM | [4] 31.8 µM | [5] 50 µM | [6] 84.2 µM | CYP3A5 (gene 1577) 27.5 µM | [7] 41.8 µM | [8] 74.2 µM | [9] 50 µM | [10] 64.7 µM | [11] 50 µM | [14] 26.8 µM
inactive: [3] | [12]

CNC(=O)ON=C(C)SC
not listed: [8] | [13]
inactive: all other assays above

CNc1cnn(-c2cccc(C(F)(F)F)c2)c(=O)c1Cl
active: CYP2E1 (gene 1571) 41.1 µM | [1] 31.5 µM | [3] 29.8 µM | [7] 26 µM | [9] 21.4 µM | [15] 28 µM | [12] 30.1 µM
not listed: [8] | [13]
inactive: all other assays above
